Drawing on PubChem BioAssay (NCI), this text covers growth for 40 compounds.

Several values for one entry are separate records, joined by “and”; a condition that tells them apart may be missing. Identical values can stand only once. This is part of a sample that, as a whole, favours compounds with a hit. Of some 83,000 tested, about 20% had one in any assay.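 Assay: single dose, 48 h. Readout: percent growth (0 = no net growth; negative = cell death). Active: <10.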 Values without a mark were called inactive. Activity calls are given as the source filed them.

This experiment deals with MOLT-4 leukemia. The experiment can be described thus: NCI-60 one-dose screen, 48 h (100 = growth as untreated, 0 = no growth, -100 = all killed). Conditions: 10 µM unless noted. As for the experimental part:
Growth inhibition of the MOLT-4 human tumor cell line is measured as a screen for anti-cancer activity. Cells are grown in 96 well plates and exposed to the test compound for 48 hours. Compounds are tested at a single concentration, which is 10^-5 M for most compounds. The reported endpoint is percent growth (GI% or GIPRCNT), where numbers from 0 - 100% represent growth inhibition, and numbers from -100% - 0 represent cell death. For example, a value of 40 represents 60% growth inhibition. A value of 0 means no net growth occurred over the course of the experiment. A value of -40 indicates 40% of cells at the beginning of the experiment died by the end of the experiment. A value of -100 means all cells are dead at the end of the experiment.
NCI-60 Human Tumor Cell Lines Screen was performed using the standard one-dose NCI protocol, which is described in more detail at https://dtp.cancer.gov/discovery_development/nci-60/default.htm.
Compounds with GIPRCNT values below 10 were considered active. Activity score was based on GIPRCNT using the following formula: […]
Score is 0 for GIPRCNT values of 100 or above, 50 for GIPRCNT values of 0, and 100 for GIPRCNT values of -100.
Consider `Cc1ccc(C(=O)Nc2cc(-n3ccnc3)cc(C(F)(F)F)c2)cc1-n1cc(-c2cnc3cccnn23)nn1`, for which the growth was 105%.

Regarding `Cc1nc(Nc2ccccn2)sc1C1=NNC(c2ccccc2F)C1` (stereo not given), the growth is 25.4%.

As for `CC[C@]12C=CCN3CC[C@@]4(c5ccc(OC)cc5N(C)[C@H]4[C@@](O)(C(=O)OC)[C@@H]1OC(=O)CCCC[P+](c1ccc(F)cc1)(c1ccc(F)cc1)c1ccc(F)cc1)[C@@H]32`, the growth is 29.1%.

For `CN1C(=O)C(O)(CC(=O)c2cc3ccccc3oc2=O)c2ccccc21` (stereo not given), the growth was 83.4%.

`COc1ccc(/C=C/c2nc3ccccc3n3c(-c4cccc([N+](=O)[O-])c4)nnc23)cc1`: the growth is -36.5% (active).

In the case of `O=CNc1cccc(-n2cnc3cc(-c4ccc(O)cc4)ccc32)c1`, the growth was 27.7%.

As to `COc1ccc(Nc2nnc(-c3c[nH]c4ccccc34)o2)cc1`, the growth is 40.3%.

In the case of `Cn1cc(-c2cc3nc(-c4cn(C)c5ncc(Br)cc45)cc(N)n3n2)c2cc(F)ccc21`, the growth is 17.4%.

For the compound `N#CC1=C(c2cccs2)Nc2c(c(-c3ccccc3)nn2-c2ccccc2)C12C(=O)Nc1ccc(Br)cc12` (stereo not given), the growth was -3.33% (active).

For the compound `CCC(=O)c1c2c(c3ccc4c5ccccc5ccc4n13)C(=O)c1ccccc1C2=O`, the growth was 89.6%.

Turning to `CCN1C(=O)N(CC)C2NNC(Sc3c(C(=O)O)c4ccccc4n(CC(C)C)c3=O)=NC21` (stereo not given), the growth was 6.5% (active).

In the case of `O=C(NNC(=O)c1ccc(OCc2nc3ccc(Cl)cc3[nH]2)cc1)Nc1ccc(Cl)c(Cl)c1`, the growth was 94%.

Regarding `Nc1cc(-c2c[nH]c3ccc(Cl)cc23)nc2cc(-c3c[nH]c4ccccc34)nn12`, the growth was -27.4% (active).

With `C/C(=N/O)c1ccc(NC(=O)CSc2nnc(-c3ccc(-c4nc5ccc(Cl)cc5[nH]4)cc3)o2)cc1`, the growth is 2.09% (active).

With `CS(=O)(=O)Nc1cccc(-n2c(COc3ccc(OC(F)(F)F)cc3)nc3ccccc32)c1`, the growth was 80.3% and 97%.

Consider `COc1ccc(CCC2NCCc3c(Br)c4c(c(OC)c32)OCO4)cc1` (stereo not given), for which the growth was 9.59% (active).

Consider `CC(=O)c1ccc2c(N)c(C(=O)Nc3ccc(C(F)(F)F)cc3)sc2n1`, for which the growth was 32.7%.

On to `CNS(=O)(=O)N1CCc2c(Br)c3c(c(OC)c2C1CCc1ccccc1)OCO3` (stereo not given), for which the growth was 1.16% (active).

`Cc1ccc(C(=O)Nc2cccc(C(=O)NC(=S)Nc3ccc(S(N)(=O)=O)cc3)c2)cc1`: the growth was 59.2%.

For `C=CCSc1nnc(-c2c(C)nc3sccn23)o1`, the growth is 116%.

In the case of `Cc1ccc(C2CC(c3ccc(NC(=S)Nc4ccccc4)cc3)=NN2c2ccc(S(N)(=O)=O)cc2)cc1` (stereo not given), the growth was 25.8%.

With `COc1ccc(C2=Nc3c(N)nc(N)nc3NC(c3ccc(Oc4nc(Nc5ccc(F)cc5)nc(N(C)C)n4)c(OC)c3)C2)cc1` (stereo not given), the growth was 18.4%.

As to `COc1ccc(-c2nc3ccc(-c4nnc(SCC(=O)Nc5ccc(/C(C)=N\O)cc5)o4)cc3[nH]2)cc1`, the growth is 55.9%.

In the case of `COc1c(B(O)O)cc(F)cc1-c1nc2ccc3[nH]ncc3c2c2c1COCC2`, the growth is 53.1%.

With `Cc1ccc(O)cc1Nc1nc(SCCN2CCOCC2)nc2c1cnn2CC(Cl)c1ccc(Br)cc1` (stereo not given), the growth is -24.6% (active).

Consider `O=C(Nc1ccc(-c2ccc3c(c2)NC(=O)/C3=C\c2ccc[nH]2)cc1)Nc1ccc(Cl)c(Cl)c1`, for which the growth is 33.5%.

In the case of `Cc1[nH]nc2ccc3nc(-c4cn[nH]c4C(F)(F)F)c4c(c3c12)CCCC4`, the growth is 2.2% (active).

On to `CCCCN1C(=O)/C(=C\C(=O)c2cc3ccccc3oc2=O)c2ccccc21`, for which the growth was 3.77% (active).

`COc1ccc2c(c1)C(Sc1ccc(F)cc1)c1c(nc(N)c(C#N)c1N)O2` (stereo not given): the growth is 53.9%.

On to `COc1ccc(C(=O)/C=C/c2ccc3c(c2)OCCO3)cc1S(N)(=O)=O`, for which the growth is 37.4%.

As to `O=C(Nc1nc2ccc([N+](=O)[O-])cc2s1)Nc1ccccc1F`, the growth was 15.7%.

In the case of `COc1ccc(C(=O)c2c(N)c(C#N)cn2-c2ccc([N+](=O)[O-])cc2)cc1`, the growth is 105%.

For the compound `O=C(N/N=C/c1ccsc1)c1[nH]c2ccc(Br)cc2c1-c1ccccc1`, the growth was -8.25% (active).

As to `O=C(c1ccc(O)cc1)C1[C@H](c2ccc(Cl)cc2)[C@@H](c2ccccc2)NC12C(=O)Nc1ccccc12` (stereo not given in full), the growth is -34.3% (active).

Take `O=C(OCCOCCO)N(c1cccc(Br)c1)c1nc(SCCN2CCOCC2)nc2c1cnn2CC(Cl)c1ccc(Br)cc1` (stereo not given): the growth is -24.3% (active).

Regarding `Cc1ccc(Cl)cc1NC(=O)N/C(N)=N/c1nc2ccccc2s1`, the growth is -8.52% (active).

Consider `O=C1C=CC(=CC=C2N(Cc3ccc4ccccc4c3)c3ccccc3N2Cc2ccc3ccccc3c2)C=C1`, for which the growth is 22.5% and 17.6%.

On to `CCc1ccc(SC2c3cc(OC)ccc3Oc3nc(N)c(C#N)c(N)c32)cc1` (stereo not given), for which the growth was -50.1% (active).

On to `NNc1ncnc2sc3c(c12)CCN(Cc1ccccc1)C3`, for which the growth was 19.7%.

On to `COc1nc(N)ncc1-c1ccc2ncnc(N3CCc4cc(F)c(Cl)cc43)c2c1`, for which the growth is 62.9%.
